Sampled rows, rich in hits. Any-hit rate of the full collection: about 0.62%.
pAkt inh = HTS Assay for Inhibitors of Akt Phophorylation: Primary Screen | Neuro2A IGF-stimulated pAkt S473 HTRF, 20 min; stronger effect = lower value | activity change, % for hits at 50 µM | 0.32% of 360,000 active; in the data active means activity change below about -80%; inconclusive means mostly about -51% to -80%
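Neuro2A cells in DMEM with 0.5% FBS, overnight at 37 deg C, given compound at single 50 µM final, then IGF (6 nM final) for 20 min at 37 deg C. Lysed; phospho-Akt Ser473 by HTRF after 24 h, 665/615 ratio.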
TSHR antag = Antagonists of the Thyroid Stimulating Hormone Receptor: HTS campaign | Thyrotropin receptor (Homo sapiens), P16473 | TSHR-expressing cells, TSH-stimulated cAMP HTRF, 2 h; stronger effect = lower value | activity change, negative = inhibition, % at 11.5 µM | 0.2% of 330,000 active | AID 504810, 2011;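 active means activity change below a set negative limit, meaning inhibition stronger than a set level, cut at about -70% in these data; inconclusive means activity change between two set negative limits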
Target sequence (P16473 whole entry, looked up): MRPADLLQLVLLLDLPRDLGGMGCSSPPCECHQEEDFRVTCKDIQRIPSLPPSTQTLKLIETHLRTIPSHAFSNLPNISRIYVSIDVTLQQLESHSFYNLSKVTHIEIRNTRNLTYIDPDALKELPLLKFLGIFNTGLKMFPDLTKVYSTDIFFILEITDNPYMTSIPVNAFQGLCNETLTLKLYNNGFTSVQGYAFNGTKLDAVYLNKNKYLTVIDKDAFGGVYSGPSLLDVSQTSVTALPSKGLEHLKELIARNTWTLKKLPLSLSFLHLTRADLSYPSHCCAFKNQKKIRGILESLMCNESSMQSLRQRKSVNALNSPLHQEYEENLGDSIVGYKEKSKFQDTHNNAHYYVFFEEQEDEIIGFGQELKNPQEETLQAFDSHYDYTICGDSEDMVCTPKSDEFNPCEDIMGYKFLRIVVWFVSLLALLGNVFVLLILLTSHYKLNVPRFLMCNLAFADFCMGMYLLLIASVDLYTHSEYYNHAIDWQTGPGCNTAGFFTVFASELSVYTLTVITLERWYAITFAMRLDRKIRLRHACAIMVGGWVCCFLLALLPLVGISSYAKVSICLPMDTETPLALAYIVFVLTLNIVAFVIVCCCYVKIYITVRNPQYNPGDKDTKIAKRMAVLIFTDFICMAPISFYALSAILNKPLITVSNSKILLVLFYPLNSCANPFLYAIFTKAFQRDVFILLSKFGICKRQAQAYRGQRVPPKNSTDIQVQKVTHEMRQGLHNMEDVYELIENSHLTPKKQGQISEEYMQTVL
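TSHR-expressing cells, 200/well, pre-treated with compound, then stimulated with EC80 TSH (4nM final) for 2 hours at 37 deg C. cAMP measured by competitive HTRF: anti-cAMP cryptate antibody in lysis buffer plus cAMP-d2, read after 30 minutes at room temperature.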
Rango-impB inh = qHTS Assay for Inhibitors of Rango (Ran-regulated importin-beta cargo) - Importin beta complex formation | Importin subunit beta-1 (Homo sapiens), Q14974 | Rango CFP/YFP FRET sensor + importin beta, 45 min | Potency, µM (doses to about 92.2 µM) | 0.031% of 340,000 active | AID 540263, 2011; further: nearly all actives have a fitted effect of over 15% in size
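FRET biosensor (snurportin 1 IBB flanked by EYFP and cerulean), 50 nM, with compound 5 min, then 0.125 microM importin beta in PBS, 1 mM DTT, 0.02% Tween-20, 0.1% BSA. CFP/YFP ratio read after 45 min at room temperature; pre-read flags interference.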
p53 reactivator = qHTS assay for re-activators of p53 using a Luc reporter. H1299 p53-A138V BP100-luciferase reporter, luminescence, 24 h. AID 504706, 2011. Potency, µM (top dose mostly 92.2 µM), usual class: activators. 0.063% of 320,000 active; active means well fitted activation curve with a large enough effect; inconclusive means small, poorly fitted or top-dose-only effect; inactive means no such curve, though single readings can be large or run the other way; further: nearly all actives have a fitted effect of over 45% in size
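H1299 (p53-null), stable ts p53-A138V + BP100-Luc; 1000 cells/well, Opti-MEM/10% FBS; cpd 4 pt, 1:5; 24 h, 37 deg C, 5% CO2; detection reagent 10 min RT; luminescence.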
Rango release inh = qHTS Assay for Inhibitors of RanGTP induced Rango (Ran-regulated importin-beta cargo) - Importin beta complex dissociation. Potency, µM (doses to about 46.1 µM). 0.071% of 340,000 active. Biochemical FRET Rango-importin beta, RanGTP-induced dissociation; further: nearly all actives have a fitted effect of over 45% in size
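Rango/importin beta premix (0.1/0.25 uM final), PBS + 1 mM DTT + 0.02% Tween-20 + 0.1% BSA; cpd 5 min RT; FRET pre-read; + RanGTP-RCC1 (0.6 uM Ran, 2 mM GTP, 0.2 uM RCC1); 45 min RT; FRET post-read, ex 430, em 486/530 nm.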
Each line names hits and unclear results; the compound was inactive in the other large screens. Unless noted, the call rests on the fitted dose curve.

O=C(C[C@H]1C/C=C\CCCCC(=O)OC[C@H]2CCCN2C1=O)N[C@H](CO)Cc1ccccc1	none
Cc1cccc(NC(=O)/C(=C\c2ccco2)NC(=O)c2cccs2)c1	pAkt inh -110%, Rango-impB inh inconclusive
COC(=O)c1ccc(CSc2nc3ccccc3s2)o1	p53 reactivator inconclusive
CCOc1ccc(CCNC(=O)c2nnc(CS(=O)(=O)c3ccccc3)o2)cc1OCC	none
Cc1oc(-c2nc3ccccc3n2C)cc1C(=O)c1ccccc1	p53 reactivator 10µM
O=C1CCC(=O)N1CC1CC2CCC1C2 (configuration not stated)	none
COc1cccc(-c2nnc(-c3ccccc3NC(=O)c3ccc(C(C)(C)C)cc3)o2)c1	none
C=CCN(c1ccccc1OC)S(=O)(=O)c1ccc(Cl)c(C(=O)NCc2ccco2)c1	none (no result: TSHR antag, Rango-impB inh, p53 reactivator, Rango release inh)
CCOC(=O)COn1c(=O)c(-c2ccco2)[n+]([O-])c2ccccc21	Rango-impB inh inconclusive, Rango release inh 18µM
O=C(OCC(=O)N1CCN(c2ccccc2)CC1)c1ncc(Cl)c(Cl)c1Cl	none
COC(=O)c1sccc1-c1ccc(C(=O)Nc2ccccc2)o1	pAkt inh -128%
COCCOC(=O)C1=C(C)NC2=C(C(=O)CC(C)(C)C2)C1c1cccnc1 (configuration not stated)	pAkt inh -108%, Rango-impB inh inconclusive, Rango release inh inconclusive
NC(=O)c1ccc[n+](CC(=O)NCc2ccc(Cl)cc2)c1	none
Cc1c(NC(=O)C(C)OC(=O)/C=C/c2ccccc2)c(=O)n(-c2ccccc2)n1C (configuration not stated)	none
Cc1c(C(=O)O)cnc2c([N+](=O)[O-])cnn12	none
COc1cc(NC(=O)c2cccs2)c(OC)cc1NC(=O)c1cccs1	Rango-impB inh inconclusive, Rango release inh 18µM (no result: TSHR antag, p53 reactivator)
COc1ccc(NC(=O)CN(Cc2ccco2)Cc2ccco2)cc1S(=O)(=O)N1CCCCC1	none
Cc1cc(N=NC(=O)c2ccccc2O)c2ccccc2c1O	TSHR antag -72, p53 reactivator inconclusive
Cn1c(=O)c2c(O)c(Cc3ccccc3)c(=O)[nH]c2n(C)c1=O	none
N#Cc1ccc(N2CCCC2C(=O)O)c([N+](=O)[O-])c1 (configuration not stated)	pAkt inh -118%
CCOC(=O)c1c(C)nc2sc3c(=O)n(-c4ccc(OC)cc4)cnc3c2c1-c1ccc(OC)cc1	pAkt inh -111%
CCOC(=O)c1c(/N=C/c2cccc([N+](=O)[O-])c2O)sc(C)c1C	none
O=C(c1ccc(Br)o1)N1CCN(C/C=C/c2ccccc2)CC1	pAkt inh -109%
Cc1ccc(S(=O)(=O)N(CC(O)CN(C)C)c2ccccc2)cc1 (configuration not stated)	pAkt inh -108%
Cc1cc(C)nc(N/N=C/C2=C(O)CC(c3ccccc3)CC2=O)n1 (configuration not stated)	none (no result: pAkt inh, Rango-impB inh, Rango release inh)
Cn1cc(C(=O)c2ccccc2)cc1-c1nc2ccccc2n1C	none
CCN1C(=O)C2(C(C#N)=C(N)Oc3n[nH]c(COC)c32)c2ccccc21 (configuration not stated)	none
NS(=O)(=O)c1ccc(CNC(=O)CCSCCC(=O)NCc2ccc(S(N)(=O)=O)cc2)cc1	none
Cc1ccccc1-c1nc(CN2CCC(C(=O)NCC3CCCO3)CC2)c(C)o1 (configuration not stated)	pAkt inh -119%
COc1ccccc1N(C)S(=O)(=O)c1ccc(C(=O)NC2CCCCC2)cc1	none
O=C(NCc1ccco1)c1ccc(CS(=O)Cc2ccc(Cl)cc2)o1 (configuration not stated)	none
CN(Cc1ccccc1)c1nc2c(c(=O)[nH]c(=O)n2C)n1CCOc1ccccc1	pAkt inh -124%
COc1ccc(C(=O)Nc2cccc(NC(=O)c3cccs3)c2)cc1OC	TSHR antag -130
Cc1cccc(-n2c(SCCC(=O)O)nnc2-c2cccs2)c1C	pAkt inh -115%
Cn1c(=O)c2c(ncn2CC(=O)OCC(=O)Nc2sccc2C(N)=O)n(C)c1=O	none
COc1cccc(NC(=O)c2ccc3snnc3c2)c1	pAkt inh -113%, p53 reactivator inconclusive
COc1ccc2nc(Nc3nc(CSc4nnnn4-c4ccccc4)cc(=O)[nH]3)nc(C)c2c1	pAkt inh -120%
CS(=O)(=O)c1ccc(C(=O)OCC(=O)NC23CC4CC(CC(C4)C2)C3)cc1[N+](=O)[O-]	TSHR antag -76
CCc1nc(SCC(=O)NCCc2ccccc2)c2oc3ccccc3c2n1	pAkt inh -103%
Cn1c(=O)[nH]c(=O)c2c1nc(OC(=O)c1ccccc1)n2CC(O)COc1ccccc1 (configuration not stated)	pAkt inh -126%
CCOC(=O)C1CCN(S(=O)(=O)c2csc(C(N)=O)c2)CC1	none
CC1(CCC#N)N=C(SCCC#N)N(c2ccccc2)C1=O (configuration not stated)	pAkt inh -117%
CCCn1nc([N+](=O)[O-])c(C(C#N)c2nc3ccccc3s2)c(Cl)c1=O (configuration not stated)	TSHR antag -76
COc1cccc(OC)c1C(=O)Nc1cccc(NC(=O)c2cccs2)c1	none
Cc1ccc(NC(=O)Nc2cccc([N+](=O)[O-])c2)cc1F	TSHR antag inconclusive, p53 reactivator inconclusive
O=C(NS(=O)(=O)Nc1ccccn1)c1c[nH]c2ccccc12	none (no result: pAkt inh)
CC1(c2ccccc2)CC(C)(C)N(C(N)=O)c2ccccc21 (configuration not stated)	none
COc1ccc(C2C(C(=O)c3ccco3)=C(O)C(=O)N2CCc2ccccc2)cc1OC (configuration not stated)	none
CC1=C(C(=O)Nc2cccc(C)n2)C(c2ccc3c(c2)OCO3)C2=C(CC(c3ccco3)CC2=O)N1 (configuration not stated)	Rango-impB inh inconclusive, Rango release inh 18µM
Cc1cccc(C2NC(c3cccc(C)c3)C(C)C(=O)C2C)c1 (configuration not stated)	none
Cc1nc(SCC(=O)NC(C)c2ccccc2)c2oc3ccccc3c2n1 (configuration not stated)	none
CS(=O)(=O)c1ccc2nc(NC(=O)c3ccc(Cl)cc3)sc2c1	none
COc1ccccc1C(C(=O)c1ccccc1)c1ccc2ccccc2c1 (configuration not stated)	none (no result: TSHR antag, Rango-impB inh, p53 reactivator, Rango release inh)
CC[n+]1c(/C=C/N(C)c2ccccc2)n(-c2ccccc2)c2ccc(-c3nc4ccccc4s3)cc21	TSHR antag -98, Rango-impB inh inconclusive, Rango release inh inconclusive
COc1ccccc1NS(=O)(=O)c1cccc(C(=O)NCC(c2cccs2)N2CCOCC2)c1 (configuration not stated)	none
Cc1cc(C)n(S(=O)(=O)c2cc(Cl)ccc2Cl)n1	pAkt inh -121%
CCCNc1c(NS(=O)(=O)c2ccc(Br)cc2)c(=O)oc2ccccc12	TSHR antag -147
COC(=O)c1sccc1NC(=O)c1ccc(C)o1	none
Cc1cc(C(=O)CN2C(=O)NC(c3ccccc3)(c3ccccc3)C2=O)c(C)n1Cc1ccccc1	pAkt inh -136%

Compound activity from PubChem.
